For some assays here: Potency and affinity values are given separately. Calls of active or inactive are those of the source. The rule behind the calls is not given here.
target: Plasmodium falciparum protein kinase 6 (PK6, PF3D7_1337100) (UniProt Q8IDW1); experiment: PfPK6 kinase inhibitors, biochemical, TCAMS library (AID 1159586); conditions: recombinant PfPK6, Kinase-Glo ATP depletion luminescence
Sequence (Q8IDW1 1-305): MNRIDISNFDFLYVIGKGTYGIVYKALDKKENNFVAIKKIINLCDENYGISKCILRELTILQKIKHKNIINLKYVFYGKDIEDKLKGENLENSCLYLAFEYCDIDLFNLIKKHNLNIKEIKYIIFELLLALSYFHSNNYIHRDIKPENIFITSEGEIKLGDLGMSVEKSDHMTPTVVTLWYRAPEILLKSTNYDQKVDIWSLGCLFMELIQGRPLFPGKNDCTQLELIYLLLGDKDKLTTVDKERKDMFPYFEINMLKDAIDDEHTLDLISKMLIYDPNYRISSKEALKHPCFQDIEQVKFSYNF

outcome, inactive:
O=C(NCCCCN1CCC(c2c[nH]c3ccc(-c4ccccc4)cc23)CC1)c1ccc(-c2ccccc2)cc1, O=C(CC1SC(N2N=C(c3cccs3)CC2c2ccccc2)=NC1=O)Nc1ccc(Cl)cc1 (stereo not given), N#Cc1cccc(NC(=O)c2cccc(S(=O)(=O)NC3CCN(CC4CCCCC4)C3)c2)c1 (stereo not given), CCOc1cc(C(C)C)ccc1N1CCN(CCCCNC(=O)c2ccc(NC(=O)c3ccc(Cl)cc3)cc2)CC1, COc1ccccc1-c1cccc2c(NC(=O)Nc3ccc4nccc(N5CCN(C)CC5)c4c3)ccnc12, C=C(C)Cn1cc(C2CCN(CCCCNC(=O)c3sc(-c4ccc(Cl)cc4Cl)nc3CO)CC2)c2ccccc21, O=[N+]([O-])c1cccc(NC(=S)N2CCCN(Cc3ccc(C(F)(F)F)cc3)CC2)c1, COc1ccc2nc(C)cc(NCc3cccc4ccccc34)c2c1, O=C(Nc1ccc(Oc2ccccc2)cc1)N(CCN1CCCC1)Cc1ccc(-c2ccc(CN3CCNCC3)cc2)cc1, CCN(CC)CCNc1nc(C=Cc2ccc(Cl)cc2)nc2cc3ccccc3cc12, O=C(N[C@@H](CC1CCCCC1)C(=O)NCCN1CCOCC1)c1ccc(O)c(-c2ccc(Cl)c(Cl)c2)c1, COC[C@H]1CCCN1Cc1ccc(-c2ccc(-c3nc4ccccc4[nH]3)s2)cc1, CN(C)CCOc1ccc(N2CCN(CCCCNC(=O)c3ccc(/C=C/c4cc(Cl)cc(Cl)c4)cc3)CC2)cc1, Cc1ccc(Cn2cnc3cc(C(=O)Nc4ccc(-c5ccc(CN(C)C)cc5)cc4)ccc3c2=O)o1, COc1cc2c(cc1N(C(C)C)S(=O)(=O)c1sc3ccc(Cl)cc3c1C)CCNCC2, Cc1cc(-c2c[nH]c3ncc(-c4cccc5ncccc45)cc23)ccc1C(=O)O, O=C(N[C@@H](Cc1ccccc1)[C@H](O)CNC1CCCc2ccccc21)c1cc(C2CCCC2)cc(N2CCCC2=O)c1 (stereo not given in full), O=C(NC(CCCN1CCC2(CC1)OCc1ccccc12)c1ccc(Cl)c(Cl)c1)c1cc(C(F)(F)F)cc(C(F)(F)F)c1 (stereo not given), CN(C(=O)/C=C/c1cc(C(F)(F)F)ccc1F)C1CCN(CCCCCNC(=O)/C=C/c2ccc(Cl)c(Cl)c2)CC1, Cc1[nH]c(C)c(-c2ccc(OCc3ccccc3C(F)(F)F)nc2)c(=O)c1Br, CCCCOC(=O)C1=C(C)NC2=C(C(=O)CC(c3ccc(OC)c(OC)c3)C2)C1c1ccc(O)cc1 (stereo not given), Cc1ccc(C)c(Cn2ccc3nc(N)nc(N)c32)c1, CCOC(=O)c1ccc(NC(=O)N[C@@H](Cc2ccccc2)C(=O)NC2CCN(Cc3ccc(OCCCN(C)C)cc3)C2)cc1 (stereo not given in full), COc1ccc(NC2=C(c3ccccc3)C(=O)c3ccccc32)cn1, NC(=NC1CC1)c1ccc2nc(CCCCCc3nc4ccc(C(N)=NC5CC5)cc4[nH]3)[nH]c2c1, CCNc1cc(C)nc(Nc2ccc(NC(=O)c3ccco3)cc2)n1, Cn1cncc1C(=O)Nc1cccc(-c2cccc(-c3nc4ccc(F)cc4[nH]3)c2)c1, Cc1ccccc1N1CCN(c2ccc(C(=O)Nc3ccccc3)cn2)CC1, CN(C)Cc1cc2c(O)c(Cc3ccccc3)ccc2o1, COc1ccc(-c2nc3c(N)nc(N)nc3nc2-c2ccccc2Cl)cc1 (tested in a mixture with another compound), COc1ccccc1/C=C/C(=O)NCCC1CCN(CCCCCNC(=O)/C=C/c2ccc(Cl)c(Cl)c2)CC1, O=C(Nc1cccc(-c2cccc(-c3nc4ccc(F)cc4[nH]3)c2)c1)c1ccncc1, CC(C)CNC(=O)c1cncc(-c2ccc(CNC3Cc4ccccc4C3)cc2)c1, CC(C)n1cc2c(ccc3nc(N)nc(N)c32)n1, O=C(/C=C/c1ccc(Cl)c(Cl)c1)NCCCCCN1CCCC(CNC(=O)/C=C/c2ccccc2)C1 (stereo not given), COc1cc2ncnc(Nc3ccc4nc(-c5ccccc5)[nH]c4c3)c2cc1OC, COC(=O)C(Cc1ccccc1)NC(=O)NC1CCN(c2ccnc(Nc3ccc(F)cc3)n2)C1 (stereo not given), CCC[C@@H]([C@@H](Cc1ccc(C)s1)C(=O)N[C@@H](CNC(C)=O)C(=O)Nc1nccs1)N(O)C=O, N#Cc1ccc2c(c1)CCN(CCC1CCC(NC(=O)c3cc4cccc(Cl)c4[nH]3)CC1)CC2 (stereo not given), CC(=O)c1cccc(NC(=O)NC2CCN(CCCCCNC(=O)/C=C/c3ccc(Cl)c(Cl)c3)CC2)c1

target: Protein kinase 7 (PK7), Plasmodium falciparum 3D7 (PF3D7_0213400) (UniProt Q7YTF7); experiment: inhibition of Plasmodium PK7 catalytic activity – biochemical, TCAMS antimalarial set, Kinase-Glo luminescence (AID 1159587); conditions: recombinant PfPK7, Kinase-Glo ATP depletion luminescence
Sequence (Q7YTF7 1-343): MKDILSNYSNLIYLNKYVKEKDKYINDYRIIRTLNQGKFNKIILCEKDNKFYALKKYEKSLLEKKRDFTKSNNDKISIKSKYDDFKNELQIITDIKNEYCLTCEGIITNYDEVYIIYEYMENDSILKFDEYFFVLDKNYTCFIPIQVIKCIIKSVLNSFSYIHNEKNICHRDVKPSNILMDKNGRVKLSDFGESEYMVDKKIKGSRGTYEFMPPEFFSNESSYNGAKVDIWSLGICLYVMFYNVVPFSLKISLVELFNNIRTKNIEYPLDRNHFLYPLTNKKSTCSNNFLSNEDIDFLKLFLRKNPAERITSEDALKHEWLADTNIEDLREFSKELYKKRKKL

outcome, inactive:
O=C(NCCCCN1CCC(c2c[nH]c3ccc(-c4ccccc4)cc23)CC1)c1ccc(-c2ccccc2)cc1, O=C(CC1SC(N2N=C(c3cccs3)CC2c2ccccc2)=NC1=O)Nc1ccc(Cl)cc1 (stereo not given), N#Cc1cccc(NC(=O)c2cccc(S(=O)(=O)NC3CCN(CC4CCCCC4)C3)c2)c1 (stereo not given), CCOc1cc(C(C)C)ccc1N1CCN(CCCCNC(=O)c2ccc(NC(=O)c3ccc(Cl)cc3)cc2)CC1, COc1ccccc1-c1cccc2c(NC(=O)Nc3ccc4nccc(N5CCN(C)CC5)c4c3)ccnc12, C=C(C)Cn1cc(C2CCN(CCCCNC(=O)c3sc(-c4ccc(Cl)cc4Cl)nc3CO)CC2)c2ccccc21, O=[N+]([O-])c1cccc(NC(=S)N2CCCN(Cc3ccc(C(F)(F)F)cc3)CC2)c1, COc1ccc2nc(C)cc(NCc3cccc4ccccc34)c2c1, O=C(Nc1ccc(Oc2ccccc2)cc1)N(CCN1CCCC1)Cc1ccc(-c2ccc(CN3CCNCC3)cc2)cc1, CCN(CC)CCNc1nc(C=Cc2ccc(Cl)cc2)nc2cc3ccccc3cc12, O=C(N[C@@H](CC1CCCCC1)C(=O)NCCN1CCOCC1)c1ccc(O)c(-c2ccc(Cl)c(Cl)c2)c1, COC[C@H]1CCCN1Cc1ccc(-c2ccc(-c3nc4ccccc4[nH]3)s2)cc1, CN(C)CCOc1ccc(N2CCN(CCCCNC(=O)c3ccc(/C=C/c4cc(Cl)cc(Cl)c4)cc3)CC2)cc1, Cc1ccc(Cn2cnc3cc(C(=O)Nc4ccc(-c5ccc(CN(C)C)cc5)cc4)ccc3c2=O)o1, COc1cc2c(cc1N(C(C)C)S(=O)(=O)c1sc3ccc(Cl)cc3c1C)CCNCC2, Cc1cc(-c2c[nH]c3ncc(-c4cccc5ncccc45)cc23)ccc1C(=O)O, O=C(N[C@@H](Cc1ccccc1)[C@H](O)CNC1CCCc2ccccc21)c1cc(C2CCCC2)cc(N2CCCC2=O)c1 (stereo not given in full), O=C(NC(CCCN1CCC2(CC1)OCc1ccccc12)c1ccc(Cl)c(Cl)c1)c1cc(C(F)(F)F)cc(C(F)(F)F)c1 (stereo not given), CN(C(=O)/C=C/c1cc(C(F)(F)F)ccc1F)C1CCN(CCCCCNC(=O)/C=C/c2ccc(Cl)c(Cl)c2)CC1, Cc1[nH]c(C)c(-c2ccc(OCc3ccccc3C(F)(F)F)nc2)c(=O)c1Br, CCCCOC(=O)C1=C(C)NC2=C(C(=O)CC(c3ccc(OC)c(OC)c3)C2)C1c1ccc(O)cc1 (stereo not given), Cc1ccc(C)c(Cn2ccc3nc(N)nc(N)c32)c1, CCOC(=O)c1ccc(NC(=O)N[C@@H](Cc2ccccc2)C(=O)NC2CCN(Cc3ccc(OCCCN(C)C)cc3)C2)cc1 (stereo not given in full), COc1ccc(NC2=C(c3ccccc3)C(=O)c3ccccc32)cn1, NC(=NC1CC1)c1ccc2nc(CCCCCc3nc4ccc(C(N)=NC5CC5)cc4[nH]3)[nH]c2c1, CCNc1cc(C)nc(Nc2ccc(NC(=O)c3ccco3)cc2)n1, Cn1cncc1C(=O)Nc1cccc(-c2cccc(-c3nc4ccc(F)cc4[nH]3)c2)c1, Cc1ccccc1N1CCN(c2ccc(C(=O)Nc3ccccc3)cn2)CC1, CN(C)Cc1cc2c(O)c(Cc3ccccc3)ccc2o1, COc1ccc(-c2nc3c(N)nc(N)nc3nc2-c2ccccc2Cl)cc1 (tested in a mixture with another compound), COc1ccccc1/C=C/C(=O)NCCC1CCN(CCCCCNC(=O)/C=C/c2ccc(Cl)c(Cl)c2)CC1, O=C(Nc1cccc(-c2cccc(-c3nc4ccc(F)cc4[nH]3)c2)c1)c1ccncc1, CC(C)CNC(=O)c1cncc(-c2ccc(CNC3Cc4ccccc4C3)cc2)c1, CC(C)n1cc2c(ccc3nc(N)nc(N)c32)n1, O=C(/C=C/c1ccc(Cl)c(Cl)c1)NCCCCCN1CCCC(CNC(=O)/C=C/c2ccccc2)C1 (stereo not given), COc1cc2ncnc(Nc3ccc4nc(-c5ccccc5)[nH]c4c3)c2cc1OC, COC(=O)C(Cc1ccccc1)NC(=O)NC1CCN(c2ccnc(Nc3ccc(F)cc3)n2)C1 (stereo not given), CCC[C@@H]([C@@H](Cc1ccc(C)s1)C(=O)N[C@@H](CNC(C)=O)C(=O)Nc1nccs1)N(O)C=O, N#Cc1ccc2c(c1)CCN(CCC1CCC(NC(=O)c3cc4cccc(Cl)c4[nH]3)CC1)CC2 (stereo not given), CC(=O)c1cccc(NC(=O)NC2CCN(CCCCCNC(=O)/C=C/c3ccc(Cl)c(Cl)c3)CC2)c1
